High-throughput results deposited in PubChem BioAssay by National Center for Advancing Translational Sciences (NCATS).
Compounds with a hit are over-represented: about 1.3% of the library has one in this group of screens.
Mito fusion yeast – inhibitors of mitochondrial division or activators of mitochondrial fusion; S. cerevisiae fusion-defective mutant growth rescue, CellTiterGlo 48 h; Potency, µM (series often up to 46.1 µM), for the others: at the top dose growth rescue (activation), usual class: activators; 320,000 tested, 0.23% active; further: potency means the concentration at half of the fitted maximal effect; % of control where 0% means no effect; nearly all actives have a fitted effect of over 45% in size
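Growth-rescue viability read-out: after 48 h at the non-permissive 37C in glycerol/ethanol YPEG, yeast mitochondrial fusion mutants are measured by CellTiterGlo luminescence; compounds (23 nl pinned per well) restoring growth score as division inhibitors or fusion activators.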
TCR act – activates T cell receptor signaling. primary human leukocytes, anti-CD3, IL-2 HTRF, 48 h. Potency, µM (top dose mostly 9.22 µM), for the others: top-dose activation of IL-2 secretion, usual class: activators. 330,000 tested, under 10 active. AID 504894; further: % of control where 0% means no effect
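Primary human leukocytes incubated 48 hr with anti-CD3 beads plus compound, without co-stimulation. Secreted IL-2 measured by HTRF (europium cryptate/d2 anti-IL-2 pair, 320 nm excitation, 665 nm emission).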
p53 reactivator – mutant p53 re-activation in reporter cells. Potency, µM (series often up to 92.2 µM), for inactives: at the top dose activity change, positive = activation, hits mostly activators. AID 504706. 320,000 tested, 0.063% active. H1299 p53-A138V BP100-luciferase reporter, luminescence, 24 h; further: potency means the concentration at half of the fitted maximal effect; % of control where 0% means no effect; nearly all actives have a fitted effect of over 45% in size
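p53-null H1299 cells stably carrying temperature-sensitive p53-A138V and a BP100-luciferase reporter were pinned with compounds (4-point, 1:5 series) and held 24 hrs at 37 deg C. Luminescence was read 10 min after detection reagent.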
IL2 activator – activators of IL-2. IL-2 activation reporter assay, cell-based qHTS; stimulated with anti-CD3/CD4/CD28 beads; in transgenic mouse T cells. activation, % (series mostly up to about 46 µM). 360,000 tested, 0.065% active; in the data active means activation above about 50%; inconclusive means mostly about 30% to 49%; further: 0% is about no effect
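Unstimulated transgenic mouse T cells, 750 per well, received compound and, after 60 minutes, anti-CD3/anti-CD4 bead plus anti-CD28 stimulation. EGFP and DsRed were quantified after 18 hours.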
BRCA1 expr act – activators of BRCA1 expression. MCF7-BRCA1-FFLuc reporter, luminescence, 48 h; response scale: scaled: vehicle 0%, 10 µM genistein 100%. Potency, µM (titrated, usually from 46.1 µM), without a hit: at the top dose activation, hits mostly activators. 380,000 tested, 1.1% active; further: potency means the concentration at half of the fitted maximal effect; nearly all actives have a fitted effect of over 80% in size
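First, MCF7-BRCA1-FFLuc cells (2000/well) attach for 2 h; next, compounds are pin-added and incubated 48 h at 37 °C; finally, luciferase reagent is added and luminescence read after 15 min.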
* hit, by the source's call; [ ] = another dose, or the depositor's remark. Unless noted, the call rests on the fitted dose curve; in most records, active means well fitted curve in the direction sought with a large enough effect; inconclusive means small, poorly fitted or top-dose-only effect, or another doubt; inactive means no such curve, though single readings can be large; an effect the other way counts as inactive or inconclusive.

`O=C(CCC(=O)Nc1ccccc1)N/N=C/c1ccco1` gave Mito fusion yeast 3%, TCR act -6%, p53 reactivator -7%, IL2 activator -1 and BRCA1 expr act -11%.
Screening Cc1ccc(C(=O)NC(=S)NCC2CCCO2)cc1 (stereo not given) returned Mito fusion yeast -11%, TCR act -7%, p53 reactivator 26%, IL2 activator 1 and BRCA1 expr act 10µM*.
`CC1CCc2c(sc(NC(=O)C3=COCCO3)c2C(N)=O)C1` (stereo not given) gave Mito fusion yeast 22%, TCR act 4%, p53 reactivator inconclusive, IL2 activator 1 and BRCA1 expr act 7.1µM*.
Cc1cc2c(cc1C)NC1=C(N2)OC(c2cccc(O)c2)C1=O (stereo not given) was read as Mito fusion yeast -3%, TCR act 6%, p53 reactivator 0%, IL2 activator 0 and BRCA1 expr act 36%.
`N/C(=N\OC(=O)COc1ccc(Cl)cc1Br)c1cccnc1` gave Mito fusion yeast -5%, TCR act 3%, p53 reactivator 23%, IL2 activator 2 and BRCA1 expr act 102%.
`S=C(c1ccc(-c2ccccc2Cl)o1)N1CCOCC1` gave Mito fusion yeast 2%, p53 reactivator inconclusive, IL2 activator -3 and BRCA1 expr act 7.1µM*.
For Cc1ccc(-c2nc3ccccc3[nH]2)cn1 the results were Mito fusion yeast -9%, TCR act 3%, p53 reactivator 14%, IL2 activator 0 and BRCA1 expr act 7.9µM*.
COc1ccc(-c2noc(CSc3ccccc3)n2)cc1OC was read as Mito fusion yeast -1%, TCR act 3%, p53 reactivator inconclusive, IL2 activator -1 and BRCA1 expr act 11µM*.
`Nc1nn(-c2cccc(F)n2)cc1-c1ccc(Cl)cc1` gave Mito fusion yeast -1%, TCR act 10%, p53 reactivator inconclusive, IL2 activator 3 and BRCA1 expr act inconclusive.
Screening O=C(C[n+]1ccccc1Cl)c1ccc2ccccc2c1 returned BRCA1 expr act 49%.
For CN1/C(=C\C(=O)c2cccc([N+](=O)[O-])c2)Sc2ccccc21 the results were Mito fusion yeast 3%, TCR act 6%, p53 reactivator -6%, IL2 activator 0 and BRCA1 expr act 2.2µM*.
O=[N+]([O-])c1nn(-c2ccc3c(c2)OCCO3)n(O)c1=NCCC1=CCCCC1 was read as Mito fusion yeast -1%, TCR act -3%, p53 reactivator 26%, IL2 activator 1 and BRCA1 expr act 4.5µM*.
For C/C(=N/NC(=O)c1ccccn1)c1ccc(O)cc1 the results were Mito fusion yeast 6%, TCR act 4%, p53 reactivator 11%, IL2 activator -1 and BRCA1 expr act inconclusive.
C(=N\Nc1nc2ccccc2[nH]1)/c1cccc2nccnc12 was read as Mito fusion yeast -2%, TCR act 4%, p53 reactivator 6%, IL2 activator -4 and BRCA1 expr act -47%.
Screening CC(C)Oc1ccc(C(=O)NC2CCS(=O)(=O)C2)cc1 (stereo not given) returned Mito fusion yeast 2%, TCR act -4%, p53 reactivator 1%, IL2 activator -1 and BRCA1 expr act 0%.
`Cc1cnc(NC(=O)CSc2nnc(-c3ccccc3)o2)s1` gave Mito fusion yeast 2%, TCR act 0%[46.1 µM], p53 reactivator inconclusive, IL2 activator 1 and BRCA1 expr act 4µM*.
Screening COc1ccccc1/C=C/c1nc(S(=O)(=O)c2ccccc2)c(N2CCC(C(N)=O)CC2)o1 returned Mito fusion yeast 35µM*, TCR act -4%, p53 reactivator -19%, IL2 activator -3 and BRCA1 expr act -26%.
Screening CCc1ccc(CN(C(=O)Nc2cccc(Cl)c2)c2ccccn2)cc1 returned BRCA1 expr act 9%.
For CC[n+]1ccnc2ccccc21 the results were BRCA1 expr act -11%.
`S=C(Nc1ccc2c(c1)OCCO2)Nc1ccccc1Cl` gave Mito fusion yeast -15%, TCR act -5%, p53 reactivator 18%, IL2 activator 0 and BRCA1 expr act 64%.
CN1CC[C@H](c2c(O)cc(O)c3c(=O)cc(-c4ccccc4Cl)oc23)[C@@H](O)C1 was read as BRCA1 expr act 0%.
Screening COc1nc(-c2ccccc2)nnc1-c1ccccc1 returned Mito fusion yeast 2%, TCR act -1%, p53 reactivator 1%, IL2 activator 1 and BRCA1 expr act 59%.
Screening O=C(NCc1ccc(F)cc1)c1c2c(nc3ccccc13)CCC2 returned Mito fusion yeast 4%, TCR act -4%, p53 reactivator 1%, IL2 activator 0 and BRCA1 expr act 14µM*.
Screening CCCN1CCN(c2ncnc3sc(C(=O)Nc4c(C)cc(C)cc4C)c(C)c23)CC1 returned BRCA1 expr act 0%.
Screening Cc1ccccc1CSCc1nc(N)nc(Nc2ccccc2C)n1 returned Mito fusion yeast 6%, TCR act 11%, p53 reactivator 0%, IL2 activator 5 and BRCA1 expr act 11µM*.
Cc1cc(C)n(-c2nnc3c4ccccc4n(C)c3n2)n1 was read as Mito fusion yeast -1%, TCR act -7%, p53 reactivator 8%, IL2 activator 4 and BRCA1 expr act 1.4µM*.
Screening Cc1ccc(NC(=O)Nc2ccc3c(c2)nc(C)n3C)cc1 returned Mito fusion yeast 3%, TCR act 8%, p53 reactivator 1%, IL2 activator -1 and BRCA1 expr act 33%.
O=C(NCCc1c[nH]c2ccccc12)c1ccc(Cl)cc1 was read as Mito fusion yeast 0%, p53 reactivator -18%, IL2 activator 0 and BRCA1 expr act 3.5µM*.
Screening COc1cccc(-c2cnc(C(O)c3ccccc3)[nH]2)c1 (stereo not given) returned IL2 activator 0 and BRCA1 expr act 11µM*.
`Cc1cc(Cl)ccc1OCC(=O)OCC(=O)Nc1ccc(Cl)cn1` gave IL2 activator -2 and BRCA1 expr act 0%.
CSc1cccc(NC(=O)Nc2ccc(Cl)cc2)c1 was read as Mito fusion yeast -5%, TCR act 0%, p53 reactivator 21%, IL2 activator 0 and BRCA1 expr act 7.9µM*.
For O=C(COC(=O)c1ccccc1OCc1cccc(Br)c1)Nc1ccc(Br)cc1 the results were BRCA1 expr act -9%.
For COc1ccc(Nc2nc(-c3cccs3)cs2)c(OC)c1 the results were Mito fusion yeast 3%, TCR act 1%, p53 reactivator inconclusive, IL2 activator 1 and BRCA1 expr act -3%[1.84 µM].
For O=C(OCc1cc(=O)n2ccsc2n1)c1ccc(O)cc1O the results were Mito fusion yeast -2%, TCR act -4%, p53 reactivator inconclusive, IL2 activator 1 and BRCA1 expr act 11µM*.
For COc1ccc(CNc2ccc([N+](=O)[O-])cn2)cc1 the results were Mito fusion yeast 8%, TCR act -1%, p53 reactivator inconclusive, IL2 activator 0 and BRCA1 expr act 10µM*.
COc1ccc(OCc2cc(C(=O)NCC3CCCCO3)no2)c(Cl)c1 (stereo not given) was read as Mito fusion yeast 3%, TCR act -2%, p53 reactivator inconclusive, IL2 activator 1 and BRCA1 expr act 13µM*.
